Bioassay records (PubChem)
GLS inh: glutaminase GLS (human) inhibition; O94925; GLS enzymatic activity, qHTS titration; Potency, µM (titrated, usually from 45.5 µM), inactives show at the top dose activity change, negative = inhibition, most hits filed as inhibitors; 410,000 tested, 0.21% active; AID 624170
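hKGA in 45 mM KH2PO4 (pH 8.2), 0.02% Tween-20 with compound, then 1mM L-Glutamine (stock as added) plus glutamate oxidase/HRP/Amplex red coupling mix. Fluorescence read initially and after 30 min at RT; signal change reflects glutamate formation.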
Tb PFK block: inhibitors of T. brucei phosphofructokinase. 330,000 tested, 0.17% active. Potency, µM (highest dose often 57.5 µM), for inactives: at the top dose activity, negative = inhibition, hits mostly inhibitors. O15648. T. brucei PFK, ADP-Glo luminescence. AID 485367;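 also: 0% = uninhibited 1x PFK enzyme wells and -100% = no-enzyme wells; nearly all actives have a fitted effect of over 60% in size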
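Activity is normalized to no-enzyme wells (full inhibition) and 1.25 nM enzyme wells (no inhibition). Reaction: 0.5 mM F6P, 0.1 mM ATP, 45 min RT, ADP-Glo luminescence; concentration-response curves fitted and classed by quality.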
KAT2A inh: blocks human GCN5L2 histone acetyltransferase. Potency, µM (titrated, usually from 58.9 µM), without a hit: top-dose activity change, negative = inhibition, hits mostly inhibitors. 390,000 tested, 0.21% active. GCN5L2 HAT assay, ThioGlo1 CoA-SH fluorescence. Q92830
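GCN5L2 (20nM final) in 50mM HEPES, 0.1mM EDTA pH 7.5, 0.01% Tween-20 was preincubated 15 min at room temperature with compound, then given ThioGlo1 (50uM), H3(1-25) peptide (75uM) and acetyl-CoA (70uM); CoA-thiol fluorescence (Ex340/Em540) was read at 0 and 20 min.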
USP2a block: inhibitors of human ubiquitin-specific protease USP2a; O75604; USP2 core, Ub-CHOP2 coupled fluorogenic reporter, 485/531; Potency, µM (doses to about 38.3 µM), without a hit: at the highest dose activity change, negative = inhibition, most hits filed as inhibitors; 330,000 tested, 0.01% active; AID 463254;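 also: plate controls were DMSO wells for no effect and full inhibition by NEM control for full effect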
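Deubiquitinase activity read as fluorescence (485/531 nm) after Ub-CHOP2 cleavage activates the enterokinase reporter on its substrate; USP2 core 10nM, Ub-CHOP2 and substrate 25nM each, 30min compound preincubation then 60min RT; data normalized to NEM, curves fitted.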
Tb PGK inh: T. brucei PGK inhibition; P07378; PGK/GAPDH coupled, Kinase-Glo luminescence, 60 min; Potency, µM (top dose mostly 57.5 µM), without a hit: top-dose activity change, negative = inhibition, most hits filed as inhibitors; 380,000 tested, 0.043% active; AID 602233; also: nearly all actives have a fitted effect of over 60% in size
Target sequence (P07378 whole entry, looked up): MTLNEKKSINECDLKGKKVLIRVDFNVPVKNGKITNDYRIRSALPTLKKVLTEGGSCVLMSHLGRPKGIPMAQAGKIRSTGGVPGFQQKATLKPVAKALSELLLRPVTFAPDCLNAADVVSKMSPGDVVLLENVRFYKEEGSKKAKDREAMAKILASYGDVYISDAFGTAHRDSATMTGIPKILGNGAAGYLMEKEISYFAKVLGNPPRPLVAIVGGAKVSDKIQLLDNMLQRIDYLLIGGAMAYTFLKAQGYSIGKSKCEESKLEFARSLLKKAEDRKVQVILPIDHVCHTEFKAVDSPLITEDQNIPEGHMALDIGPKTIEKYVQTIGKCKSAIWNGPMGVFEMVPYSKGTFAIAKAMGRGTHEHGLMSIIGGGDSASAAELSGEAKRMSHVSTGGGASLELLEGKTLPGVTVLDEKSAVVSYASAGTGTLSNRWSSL
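Luminescent ATP detection (Kinase-Glo Plus) follows a 60-minute room-temperature incubation, with wells lacking PGK as controls. Buffer: 100 mM TEA (pH 7.6), 5 mM MgCl2, 0.01% Tween-20. Coupling enzyme GAPDH (100 nM final) supplies unstable 1,3-BPG in-well.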
An asterisk follows results filed as active; i = inactive; ? = inconclusive; . = no result shown; ! = a repeat was not active; [ ] = another dose, or the depositor's remark. The list is not random: actives were taken first. Their share in the collection is about 0.52%. Calls follow the shape of the dose curve; as a rule, active = well fitted curve in the direction sought with a large enough effect; inconclusive = small, poorly fitted or top-dose-only effect, or another doubt; inactive = no such curve, though single readings can be large; an effect the other way counts as inactive or inconclusive. Unless noted, % is scaled to controls: 0 for no effect and ±100 for the full control effect; potency is read from the fitted curve at half-maximal effect.

SMILES	GLS inh	Tb PFK block	KAT2A inh	USP2a block	Tb PGK inh
O=C(NC(Cc1ccccc1)C(=O)O)/C(=C/c1ccco1)NC(=O)c1cccc(Br)c1 (stereo not drawn)	17.8µM*	-2.7%	-5.8%	-0.9%	i
Cc1c(O)ccc(NC(=O)/C=C/c2ccccc2)c1C	17.8µM*	-4.3%	-6.9%	4.3%	3.3%
Cc1ccc(C)n1-c1ccc(C(=O)O)cc1	.	10.7µM*	?	-25.9%	.
CC(C)c1ccc(C2NC(=O)c3c(sc4c3CCN(C)C4)N2)cc1 (stereo not drawn)	15.8µM*	.	-0.3%	.	-9.6%
Cc1ccc(NC(=O)Nc2cn(CC(C)C)c(=O)c3ccccc23)cc1N(C)C	4.6%	.	-7.7%	.	-6.4%
COc1cccc(NC(=O)CSc2nc3n[nH]c(C)c3c(=N)n2-c2cccc(OC)c2)c1	-0.8%	0.7%	-28.7%	2.2%	-4.6%
CCCC(=O)Nc1ccc(NC(=O)c2ccccn2)cn1	10.7%	-5.5%	-2.6%	2.3%	-3.4%
Nc1ccc(-c2nc3ccc(C(=O)O)cc3s2)cc1	-1.0%	0.0%	28.2µM*	3.8%	?
O=C(O)CN1C(=O)/C(=C/c2ccc(N3CCCCC3)o2)SC1=S	11.2µM*	-14.4%	-19.2%	12.5%	-29.2%
Cc1cccc(C)c1-n1c(C)cc(/C=C2\NC(=O)NC2=O)c1C	-1.2%	6.7%	6.3%	0.8%	-8.3%
O=C(OCCN1CCOCC1)c1cccnc1	-2.3%	-8.8%	1.12µM*!	0.6%	-4.6%
O=C(COc1ccc(F)cc1)Nc1ccc2nc(SCC(=O)N3CCOCC3)sc2c1	-6.0%	.	-14.5%	.	16.2%
CCC(=O)NC(=S)NNC(=O)c1ccccc1[N+](=O)[O-]	7.6%	?	25.1µM*	0.0%	i
COC(=O)CC1Oc2ccc(Cl)cc2-n2cc(-c3ccc(C)cc3)nc21 (stereo not drawn)	2.4%	.	1.8%	.	-5.3%
Oc1c(C(Nc2ccccn2)c2ccccn2)ccc2cccnc12 (stereo not drawn)	43.1%	-3.5%	-14.9%	-1.5%	0.8%
COC1=C(Nc2ccc(O)cc2)C(=O)c2ccccc2C1=O	7.94µM*	-0.2%	1.6%	-1.6%	-14.0%
S=c1[nH]nc(Nc2cccc(Cl)c2)s1	-2.0%	-22.2%	22.4µM*	0.2%	-3.4%
O=C1C(Cl)=C(Nc2ccc(O)cc2)C(=O)c2ccccc21	1.26µM*	-8.0%	-0.1%	7.5%	-4.9%
COc1cccc(Nc2ncc3nc(CCc4ccccc4)c(=O)n(C4CC4)c3n2)c1	.	.	25.1µM*	.	.
CCCCCCCCCCCCCCCC[N+](C)(C)CCN(Cc1ccc(OC)cc1)c1ncccn1	?	3.8%	-6.6%	10µM*	-1.9%
O=C(O)c1cccc(N2C(=O)c3cc([N+](=O)[O-])cc4cc([N+](=O)[O-])cc(c34)C2=O)c1	?	-11.7%	?	1.5%	25.1µM*
COc1ccc(CN2CCN(Cc3ccc(C)cc3)C(CCO)C2)cc1OC (stereo not drawn)	4.9%	-2.3%	-4.1%	-0.8%	-8.7%
O=C(Nc1ccc(Cl)cc1)Nc1ccc(Cl)c(C(F)(F)F)c1	2.5%	.	.	.	.
Cc1cc(N2C(=O)C=CC2=O)c([N+](=O)[O-])cc1C	5.4%	?	20µM*	3.3%	-13.7%
O=C1CC(c2cccc(O)c2)c2c(nc(SCc3ccccc3F)[nH]c2=O)N1 (stereo not drawn)	16.3%	.	-1.1%	.	-3.3%
SMILES	GLS inh	Tb PFK block	KAT2A inh	USP2a block	Tb PGK inh
Cn1cc(C(c2ccccc2OCC(=O)O)c2cn(C)c3ccccc23)c2ccccc21	14.1µM*	5.6%	-5.3%	-0.6%	-1.1%
COc1cc(CN2CCN(Cc3ccc(C)cc3)C(CCO)C2)cc(OC)c1O (stereo not drawn)	7.08µM*	-5.8%	-0.1%	1.8%	6.3%
COc1ccc(C2=CC3=C(Br)C(=O)C(C)(OC(=O)c4ccc(Cl)nc4)C(=O)C3=CO2)cc1 (stereo not drawn)	-29.1%	0.9%	-4.3%	-4.2%	?
CCn1c(=O)cc(OCC(=O)O)c2ccccc21	2.9%	1.1%	2.4%	0.7%	8.8%
O=c1oc2c(CN3CCCC3)c(O)ccc2cc1-c1ccccc1	6.0%	.	17.8µM*	.	2.2%
Cc1ccc(NC(=O)C(c2ccc(Cl)cc2)N2CCOCC2)cc1 (stereo not drawn)	-0.5%	17.2%	-10.1%	-0.2%	-6.4%
COc1ccc(-c2cc(C(=O)OCC(=O)c3cccc([N+](=O)[O-])c3)c3cc(C)ccc3n2)cc1	1.8%	3.0%	2.8%	2.4%	1.1%
COc1cc(N=c2c([N+](=O)[O-])nn(-c3ccc4c(c3)OCCO4)n2O)cc(OC)c1	15.5%	6.9%	-7.1%	-5.0%	-2.3%
COc1ccc(-c2cc3ccc(O)c(CN4CCCC4)c3oc2=O)cc1	9.7%	.	?	.	-0.6%
COc1cccc(/C=C(/C#N)c2nc3ccccc3[nH]2)c1OC(C)C(=O)O (stereo not drawn)	12.6µM*	-1.8%	-1.5%	5.5%	.
CCc1cccc(NC(=O)Cn2c(=O)n3nc(-c4cccc(F)c4)nc3c3ccccc32)c1	-0.7%	.	-1.8%	.	i
CC(C)=CCCC1(C)C=Cc2c(O)c3c(c(CC=C(C)C)c2O1)OC12C(=CCCC1C(C)(C)O[C@@]2(C/C=C(\C)C(=O)O)C(=O)O)C3=O (stereo partly drawn)	.	.	35.5µM*	.	.
Cc1ccc(C)c(N2CCN(C(=O)C3CCN(c4nc(-c5ccc(C(C)C)cc5)no4)CC3)CC2)c1	4.6%	.	-6.0%	.	11.5%
O=[N+]([O-])c1ccc(Oc2ccc(N=C=S)cc2)cc1	2.6%	.	.	.	.
COc1cccc(C2CC(=O)N3CN(c4cccc(Cl)c4C)CSC3=C2C#N)c1OC (stereo not drawn)	6.7%	-7.3%	22.4µM*	-1.2%	-7.6%
O=[N+]([O-])c1ccc(CNc2cccc(Cl)c2)s1	4.0%	7.57µM*	-4.6%	-0.7%	6.6%
c1coc(-c2nnc(-c3ccco3)nn2)c1	7.94µM*	-24.9%	-22.1%	-0.3%	?
CCC(=O)C(Cc1ccccc1)(Cc1ccccc1)CC(C)N(C)C (stereo not drawn)	3.0%[72.5 µM]	.	.	.	.
Nc1c(C(=O)OCC(=O)Nc2cccc([N+](=O)[O-])c2)[nH]c(=O)[nH]c1=O	10.4%	?	-11.1%	3.8%	17.8µM*
O=C(OC1CCCCC1)c1ccc2c(c1)C1C=CCC1C(C(=O)O)N2 (stereo not drawn)	.	?	20µM*	-1.4%	.
O=C(Cn1ncc2ccc(Cl)cc21)NCc1ccc(F)cc1	-13.5%	.	-4.1%	.	-1.1%
Nc1nc(NCCO)nc(N2CCCCCC2)c1[N+](=O)[O-]	1.4%	2.2%	0.3%	-1.1%	-5.8%
COC(=O)Cc1c(C)c2cc3c(c(C)c2oc1=O)OCN(CCc1ccc(OC)cc1)C3	6.3%	.	31.6µM*	.	i
